# Results taken from the antibiotic and cytotoxicity screens of Wong et al. (2023).
# The campaign covered roughly 39,000 compounds. About 500 (1.3%) were called active. The sample as a whole holds a higher share of actives than the screen did.
# System: S. aureus RN4220
# Test: growth inhibition call (relative growth <= 0.2)
# Settings: 50 µM
row,SMILES,growth inhibition call
1,CC(=O)NC[C@H]1CN(c2ccc(N3CCN(C(=O)CO)CC3)c(F)c2)C(=O)O1,active
2,C[C@@H]1CCCCO[C@@H](CN(C)Cc2ccc(Cl)c(Cl)c2)[C@@H](C)CN([C@H](C)CO)C(=O)c2cc(NC(=O)C3CCCCC3)ccc2O1,inactive
3,CCOC(=O)Nc1ccc(C)s1,inactive
4,C[C@@H]1CN([C@H](C)CO)C(=O)c2cc(NC(=O)Nc3ccc(C(F)(F)F)cc3)ccc2O[C@@H]1CN(C)Cc1ccccc1,inactive
5,CNC[C@@H]1OCCCC[C@@H](C)Oc2ccc(NC(=O)Nc3ccc(C(F)(F)F)cc3)cc2C(=O)N([C@@H](C)CO)C[C@@H]1C,inactive
6,C/C(=C\C(=O)OCCCCCCCCC(=O)O)C[C@@H]1OC[C@H](C[C@@H]2O[C@H]2[C@@H](C)[C@H](C)O)[C@@H](O)[C@H]1O,inactive
7,COc1ccc2c3c([nH]c2c1)[C@@H](CO)N(C[C@]13CN(CC2CCCCC2)C1)C(=O)Nc1cccc(c1)F,inactive
8,CN(C)C(=O)C[C@H]1C=C[C@@H](NC(=O)C2CC2)[C@H](CO)O1,inactive
9,Cc1ccc(S(=O)(=O)Nc2ccc3c(c2)C(=O)N([C@@H](C)CO)C[C@H](C)[C@@H](CN(C)C(=O)Nc2ccc(C(F)(F)F)cc2)OCCCC[C@H](C)O3)cc1,inactive
10,O=C(O)CC[C@H]1CCCCN1,inactive
11,COC1CC(OC2C(C)=CCC3CC(CC4(CCC(C)C(C5CCCCC5)O4)O3)OC(=O)C3C=C(C)C(=NO)C4OCC(=CC=CC2C)C34O)OC(C)C1O (stereo not given),inactive
12,Cc1cc(Cl)cc2sc(N(Cc3ccccn3)C(=O)c3ccc(S(=O)(=O)N4CCCC4)cc3)nc12,inactive
13,COc1ccc(C[C@@H](N)C(=O)N[C@@H]2[C@@H](O)[C@@H](n3cnc4c(N(C)C)ncnc43)O[C@@H]2CO)cc1,active
14,C[C@H](CO)N1C[C@H](C)[C@@H](CN(C)Cc2ccc(Oc3ccccc3)cc2)Oc2ccc(NS(=O)(=O)c3ccc(F)cc3)cc2C1=O,inactive
15,C[C@@H]1CCCCO[C@@H](CN(C)Cc2ccc(C(=O)Nc3ccccc3N)cc2)[C@@H](C)CN([C@H](C)CO)C(=O)c2cc(NC(=O)c3ccccc3)ccc2O1,inactive
16,C[C@@H]1CN([C@@H](C)CO)S(=O)(=O)c2ccc(Br)cc2O[C@H]1CN(C)S(=O)(=O)c1ccc(F)cc1,inactive
17,CO[C@@H](CN(C)C(=O)Nc1ccc(C(F)(F)F)cc1)[C@H](C)CN(Cc1ccccc1Cl)[C@H](C)CO,inactive
18,C[C@H](CO)N1C[C@H](C)[C@@H](CN(C)Cc2ccccc2)OCCCC[C@H](C)Oc2ccc(NC(=O)C3CCCCC3)cc2C1=O,inactive
19,COCC(=O)N1C[C@@H](C)[C@@H](OC)CN(C)C(=O)c2cc(NC(=O)Nc3cccc(F)c3)ccc2OC[C@H]1C,inactive
20,C1CCC(C(CC2CCCCN2)C2CCCCC2)CC1.O=C(O)C=CC(=O)O (stereo not given),active

row,SMILES,growth inhibition call
1,Cc1ccc(S(=O)(=O)N(C)C[C@H]2Oc3c(NC(=O)C4CC4)cccc3C(=O)N([C@@H](C)CO)C[C@@H]2C)cc1,inactive
2,CC(C)c1onc(-c2c(Cl)cccc2Cl)c1COc1ccc(/C=C/c2cccc(C(=O)O)c2)c(Cl)c1,active
3,O=C(OCc1ccccc1)c1cccnc1,inactive
4,Nc1ccc(O)cc1,inactive
5,COc1ccc(NC(=O)Nc2ccc3c(c2)C(=O)N([C@@H](C)CO)C[C@@H](C)[C@H](CN(C)Cc2ccncc2)OCCCC[C@@H](C)O3)cc1,inactive
6,CON=C(C(=O)NC1C(=O)N2C(C(=O)OCOC(=O)C(C)(C)C)=C(C=Cc3scnc3C)CSC12)c1csc(N)n1 (stereo not given),active
7,NCCCC[C@H](NC(=O)[C@@H]1CCCN1C(=O)[C@@H]1CSSC[C@H](N)C(=O)N[C@@H](Cc2ccccc2)C(=O)N[C@@H](Cc2ccccc2)C(=O)NC(CCC(N)=O)C(=O)N[C@@H](CC(N)=O)C(=O)N1)C(=O)NCC(N)=O (stereo not given in full),inactive
8,C=c1ccc(C)cc1=C1NN=C(NC(=O)c2ccc(S(=O)(=O)N(CCOC)CCOC)cc2)O1,inactive
9,O=C(Nc1cc(Cl)cc(Cl)c1O)c1c(O)c(Cl)cc(Cl)c1Cl,active
10,COc1cc(C=O)ccc1O,inactive
11,N#C[C@H](N)c1ccc(Cl)cc1,inactive
12,Cn1cnc(CCNC(=O)C[C@H]2CC[C@H]3[C@@H](COC[C@H](O)CN3C(=O)Nc3ccc(C(F)(F)F)cc3)O2)c1,inactive
13,C[C@H](CO)N1C[C@H](C)[C@@H](CN(C)C(=O)NC2CCCCC2)Oc2ccc(NC(=O)Nc3cccc4ccccc34)cc2C1=O,inactive
14,C[C@@H]1CN([C@H](C)CO)C(=O)c2cccc(NC(=O)Nc3cccc4ccccc34)c2O[C@@H]1CN(C)C(=O)Nc1ccc2c(c1)OCO2,inactive
15,Cc1noc(C)c1NC(=O)N(C)C[C@H]1Oc2ccc(NC(=O)NC(C)C)cc2CC(=O)N([C@H](C)CO)C[C@@H]1C,inactive
16,CNC1C(OC2OC(CO)C(N)C(O)C2O)OC2CC(N)C(OC3C(N)CC(N)C(O)C3O)OC2C1O.O=S(=O)(O)O (stereo not given),active
17,COc1cc(F)c(F)c(Nc2ccc(I)cc2F)c1NS(=O)(=O)C1(C[C@H](O)CO)CC1,active
18,CC[C@H]1OC(=O)C[C@@H](O)[C@H](C)[C@@H](O[C@@H]2O[C@H](C)[C@@H](O[C@H]3C[C@@](C)(O)[C@@H](O)[C@H](C)O3)[C@H](N(C)C)[C@H]2O)[C@@H](CC=O)C[C@@H](C)C(=O)/C=C/C(C)=C/[C@@H]1CO[C@@H]1O[C@H](C)[C@@H](O)[C@@H](OC)[C@H]1OC,active
19,CC(=O)N1c2ccccc2C2=NNC(=S)N[C@]21O,inactive
20,CCCCc1ccc(CC(=O)O)cc1,inactive

row,SMILES,growth inhibition call
1,CCCCc1cc(CCCC)n2nc(-c3ccccc3)cc2n1,inactive
2,COc1cc(OC)c(C(C)=O)c(O)c1C,inactive
3,O=C(O)CN(CCN(CC(=O)O)CC(=O)O)CC(=O)O,inactive
4,COc1ccc2c3c([nH]c2c1)[C@@H](CO)N(C[C@]13CN(C1)S(=O)(=O)c1cccs1)C(=O)c1ccccc1,inactive
5,COc1ccc(NC(=O)N(C)C[C@@H]2OCCCC[C@H](C)Oc3ccc(NC(=O)Nc4ccc5c(c4)OCO5)cc3C(=O)N([C@@H](C)CO)C[C@@H]2C)cc1,inactive
6,COCC(=O)N(C)C[C@H]1Oc2cc(C#Cc3cccnc3)ccc2S(=O)(=O)N([C@@H](C)CO)C[C@@H]1C,inactive
7,C[C@H]1CCCCO[C@@H](CN(C)C(=O)Cc2ccccc2)[C@@H](C)CN([C@@H](C)CO)C(=O)c2cc(NS(=O)(=O)c3ccc(F)cc3)ccc2O1,inactive
8,CNC[C@@H]1OCCCC[C@H](C)Oc2ccc(NC(=O)Nc3ccc(C(F)(F)F)cc3)cc2C(=O)N([C@H](C)CO)C[C@H]1C,active
9,CC(C)(C)[S@@+]([O-])N1Cc2cc(C(=O)O)nc(-c3ccc(Br)cc3)c2[C@H]1CCO[Si](C)(C)C(C)(C)C,active
10,CNC(=O)Cn1c(=O)c2c(OC)c(C)cnc2n(C)c1=O,inactive
11,CCCC[C@@H](C)/C=C(C)/C=C(\C)C(=O)NC1=C[C@@](O)(/C=C/C=C/C=C/C(=O)NC2C(=O)CCC2=O)[C@@H]2O[C@@H]2C1=O,active
12,Cn1sccc1=O,inactive
13,CCC1OC(=O)C(C)C(=O)C(C)C(OC2OC(C)CC(N(C)C)C2O)C(C)(OC)CC(C)C(=O)C(C)C2N(CCCCn3cnc(-c4cccnc4)c3)C(=O)OC12C (stereo not given),active
14,COCCNC(=O)c1cn(C)nc1OC,inactive
15,C[C@H](CO)N1C[C@H](C)[C@H](CN(C)C(=O)CN(C)C)Oc2cc(C#Cc3ccc(F)cc3)ccc2S1(=O)=O,inactive
16,COC(=O)c1c(C)cc(OC(=O)c2c(C)cc(O)c(C=O)c2O)c(C)c1O,inactive
17,COC12C(COC(N)=O)C3=C(C(=O)C(C)=C(N)C3=O)N1CC1NC12 (stereo not given),active
18,CN(C)[C@@H]1C(=O)[C@@H](C(=O)NCNCCCC[C@H](N)C(=O)O)C(=O)[C@@]2(O)C(=O)[C@@H]3C(=O)c4c(O)cccc4[C@@](C)(O)[C@H]3C[C@@H]12,inactive
19,CO[C@@H]1CN(C)C(=O)c2cc(NC(=O)CC(F)(F)F)ccc2OC[C@H](C)N(C(=O)C2CCOCC2)C[C@@H]1C,inactive
20,COc1cc(C)c(C(=O)Oc2cc(C)c(C(=O)O)c(O)c2)c(O)c1,inactive
